Reference: PubChem BioAssay (EPA / NIEHS)
Active and inactive are the calls of the source. Rule for the calls: active = hit-call score of the fitted dose curve at least 0.9, where 1 is the maximum; inactive = score below 0.9.

Each molecule was assayed against Bile acid receptor (Homo sapiens) (UniProt Q96RI1) (assay: ATG_IR1_CIS: Attagene CIS-FACTORIAL HepG2 Assay for human Nuclear Receptor Subfamily 1 Group H Member 4 (NR1H4), IR1 submotif (AID 2282946)). Details: IR1 reporter transcription, actives raise or lower the signal.
Sequence of Bile acid receptor (Homo sapiens) (Q96RI1 whole entry, looked up): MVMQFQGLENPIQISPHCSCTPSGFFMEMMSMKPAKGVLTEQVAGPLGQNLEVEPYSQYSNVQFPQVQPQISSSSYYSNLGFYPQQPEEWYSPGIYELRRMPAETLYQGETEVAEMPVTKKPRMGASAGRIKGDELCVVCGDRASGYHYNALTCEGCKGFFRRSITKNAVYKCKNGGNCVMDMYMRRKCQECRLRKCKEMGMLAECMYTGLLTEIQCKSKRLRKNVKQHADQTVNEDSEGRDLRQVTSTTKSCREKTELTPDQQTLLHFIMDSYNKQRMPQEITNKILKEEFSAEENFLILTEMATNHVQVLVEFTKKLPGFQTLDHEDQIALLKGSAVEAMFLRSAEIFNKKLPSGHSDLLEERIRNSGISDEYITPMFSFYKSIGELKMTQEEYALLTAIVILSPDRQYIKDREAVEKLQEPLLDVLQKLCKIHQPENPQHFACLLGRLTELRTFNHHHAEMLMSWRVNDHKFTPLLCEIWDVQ
Description: ATG_CIS is a cell-based, multiplexed-readout assay that uses HepG2, a human liver cell line, with measurements taken at 24 hours after chemical dosing in a 24-well plate.ATG_IR1_CIS is one of 52 assay component(s) measured or calculated from the ATG_CIS assay. It is designed to make measurements of mRNA induction, a form of inducible reporter, as detected with fluorescence intensity signals by Reverse transcription polymerase chain reaction (RT-PCR) and Capillary electrophoresis technology.Data from the assay component ATG_IR1_CIS was analyzed into 1 assay endpoint. This assay endpoint, ATG_IR1_CIS, was analyzed with bidirectional fitting relative to DMSO as the negative control and baseline of activity. Using a type of inducible reporter, measures of mRNA for gain or loss-of-signal activity can be used to understand the reporter gene at the transcription factor-level as they relate to the gene NR1H4. Furthermore, this assay endpoint can be referred to as a primary readout, because this assay has produced multiple assay endpoints where this one serves a reporter gene function. To generalize the intended target to other relatable targets, this assay endpoint is annotated to the nuclear receptor intended target family, where the subfamily is non-steroidal.
Human liver HepG2 cells are transiently transfected with multiple reporter transcription units (MRTUs) in 6-well plates using FuGene 6 reagent (Roche; 3 ml FuGene/1 mg DNA). The MRTU constructs are regulated by a cis-regulating element (promoter). […] A major difference between the CIS and TRANS system is that in CIS activities of endogenous TFs are measured, whereas the TRANS assay evaluates changes in activities of exogenous, chimeric NR-Gal4 proteins. […] At the end of 24 hour incubation, total RNA was isolated using TriZol reagent (Invitrogen). The isolated RNA is then reverse-transcribed using oligo(dT) primer and Mo-MLV reverse transcriptase (Invitrogen) with DNAse I (Ambion) treatment for 30 min. The one-tenth of the produced cDNA was amplified by PCR using Taq DNA polymerase (Invitrogen) and two reporter sequence-specific primers. The PCR products were fluorescently labeled by primer extension with 6-arboxyfluorescein (6-FAM) 5'-labeled reporter sequence-specific primer (2 min at 95 C, 20 s at 68 C and 10 min at 72 C) and these products were digested with 5U of HpaI (New England Biolabs) for 2h at 37 C. The fragments were purified using Qiaquick PCR columns (Qiagen), analyzed on an ABI 3130xL genetic analyzer (Applied Biosystems) with peak positions identified by using a set of X-rhodamine (ROX)-labeled MapMarker1000 molecular weight standards (BioVentures). The raw capillary electrophoresis data was processed using Attagraph software (Attagene).
In the case of `CCn1cc(C(=O)O)c(=O)c2ccc(C)nc21`, the outcome is reported as “inactive”.
For `CC(=O)c1ccc(O)cc1`, the outcome was “inactive”.
For `CCCCC/C=C\C=C\C(=O)OCC`, the AC50 was 79.6 µM (active).
For `CC1COC(=O)O1` (stereo not given), the outcome was “inactive”.
For `CCOCC(C)O` (stereo not given), the outcome was “inactive”.
In the case of `CCOc1ccc(NC(C)=O)cc1`, the outcome is reported as “inactive”.
In the case of `C1=COCCC1`, the outcome is reported as “inactive”.
In the case of `CCC(C)(C)C1CCC(OC)CC1` (stereo not given), the outcome is reported as “inactive”.
In the case of `C=CC(=O)OCC(CO)(COC(=O)C=C)COC(=O)C=C`, the AC50 is reported as 26 µM (active).
With `O=S1(=O)CC(Cl)(Cl)C(Cl)(Cl)C1` the AC50 was 5.49 µM (active).
In the case of `C=CC(C)(CCC=C(C)C)OC(=O)CC` (stereo not given), the outcome is reported as “inactive”.
In the case of `CCC(=O)OC/C=C(\C)CCC=C(C)C`, the outcome is reported as “inactive”.
`CC1=CCC(C(C)(C)O)CC1` (stereo not given) was tested, and the outcome was “inactive”.
For `OC[C@H]1O[C@@H](O[C@H]2[C@H](O)[C@@H](O)[C@H](O)O[C@@H]2CO)[C@H](O)[C@@H](O)[C@H]1O`, the outcome was “inactive”.
`CCc1cccc(O)c1` was tested, and the outcome was “inactive”.
In the case of `C=CCOCC(O)CO` (stereo not given), the outcome is reported as “inactive”.
`CC(O)COCC(C)O` (stereo not given) was tested, and the outcome was “inactive”.
For `C=CCOC(=O)/C=C\C(=O)OCC=C`, the outcome was “inactive”.
For `C=C/C(C)=C/C/C=C(\C)CCC=C(C)C`, the outcome was “inactive”.
With `Cc1ccccc1S` the AC50 was 55.7 µM (active).
`CCCCOCCOC(=O)c1ccccc1C(=O)OCCOCCCC` was tested, and the outcome was “inactive”.
`CC(=N[Si](C)(C)C)O[Si](C)(C)C` was tested, and the outcome was “inactive”.
With `C[C@H](CCC(=O)O)[C@H]1CC[C@H]2[C@@H]3CC[C@@H]4C[C@H](O)CC[C@]4(C)[C@H]3CC[C@]12C` the outcome was “inactive”.
With `CN(C)CCC=C1c2ccccc2CCc2ccccc21` the outcome was “inactive”.
For `Brc1cc(Br)cc(Br)c1`, the outcome was “inactive”.
`c1ccc(Cc2ccccc2)cc1` was tested, and the outcome was “inactive”.
With `C=C1CC[C@H]2O[C@]2(C)CC[C@@H]2[C@@H]1CC2(C)C` the outcome was “inactive”.
In the case of `CC(C)(C)c1cc(CCC(=O)OCCSCCOC(=O)CCc2cc(C(C)(C)C)c(O)c(C(C)(C)C)c2)cc(C(C)(C)C)c1O`, the outcome is reported as “inactive”.
With `CCCCCCC(O)CCOC(C)=O` (stereo not given) the outcome was “inactive”.
`C=C1CC/C=C(\C)CC[C@@H]2[C@@H]1CC2(C)C` was tested, and the AC50 was 81.9 µM (active).
`CN(C)c1ccc(C=O)cc1` was tested, and the outcome was “inactive”.
For `C=CC(O)CCCCC` (stereo not given), the outcome was “inactive”.
`CC(C)OB(OC(C)C)OC(C)C` was tested, and the outcome was “inactive”.
In the case of `CC(C)(O)CCc1ccccc1`, the outcome is reported as “inactive”.
For `CC(=O)C1=C(C)[C@@H]2C[C@@]3(C1)[C@H](C)CC[C@H]3C2(C)C`, the outcome was “inactive”.
`CC(CO)(CO)[N+](=O)[O-]` was tested, and the outcome was “inactive”.
For `O=C1OC2(c3ccc(O)cc3Oc3cc(O)ccc32)c2ccccc21`, the outcome was “inactive”.
`CCC(=O)OC(C)(C)C1CC=C(C)CC1` (stereo not given) was tested, and the outcome was “inactive”.
For `CCO[Si](CCC#N)(OCC)OCC`, the outcome was “inactive”.
For `CC(=O)C1C(=O)C=C(C)OC1=O` (stereo not given), the outcome was “inactive”.
